# BAZ2B block: qHTS Assay for Inhibitors of BAZ2B | Potency, µM (top dose mostly 114 µM), for the others: at the highest dose activity change, negative = inhibition, actives largely listed as inhibitors | AlphaScreen BAZ2B-H3K14Ac peptide displacement | hit rate 4.4% among 360,000 | AID 504333, 2011; further: on the % scale 0 is the no-effect control and ±100 the full control effect; nearly all actives have a fitted effect of over 60% in size
#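 BAZ2B (50 nM) with biotin-H3(5-23)K14Ac peptide (50 nM) in PBS pH 7.4, 0.01% Tween-20, preformed 30 min, then compound 30 min at room temperature; top concentration 110uM. AlphaScreen streptavidin donor/nickel chelate acceptor beads (10 ug/mL final), 20 min dark, signal read.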
# HP1b chromo inh: HTS for Inhibitors of HP1-beta Chromodomain Interactions with Methylated Histone Tails; Chromobox protein homolog 1 (Homo sapiens), P83916; AlphaScreen HP1-beta / biotin-H3K9me3 peptide binding; Potency, µM (titrated, usually from 114 µM), for inactives: top-dose activity change, negative = inhibition, most hits filed as inhibitors; hit rate 0.56% among 390,000; AID 540317, 2011; further: nearly all actives have a fitted effect of over 70% in size
#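 AlphaScreen: HP1-beta (50 nM) preformed 30 min with biotin-H3(1-18)K9me3 peptide (50 nM) in PBS pH 7.4, 0.01% Tween-20. Compound added for 30 min at RT, then streptavidin donor/nickel chelate acceptor beads (10 ug/mL) for 30 min.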
# JMJD2A Tudor: qHTS Assay for Inhibitors of JMJD2A-Tudor Domain; AlphaScreen JMJD2A-Tudor / H3K4me3 peptide binding; hit rate 4.4% among 390,000; Potency, µM (titrated, usually from 114 µM), for inactives: at the highest dose activity change, negative = inhibition, most hits filed as inhibitors; Lysine-specific demethylase 4A (Homo sapiens), O75164; further: on the % scale 0 is the no-effect control and ±100 the full control effect; nearly all actives have a fitted effect of over 50% in size
# VDR inh: Inhibitors of the vitamin D receptor (VDR): qHTS; Vitamin D3 receptor (Homo sapiens), P11473; VDR-SRC2-3 peptide fluorescence polarization, 2 h; Potency, µM, inactives show max response, negative = inhibition, hits mostly inhibitors; hit rate 0.93% among 400,000; AID 504847, 2011; further: on the % scale 0 is the no-effect control and ±100 the full control effect
#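 VDR–SRC2-3 interaction, FP format. Cmpds 23 nl via pintool, brief spin, 2 h ambient incubation.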
# PLK1 PBD inh: qHTS for Inhibitors of PLK1-PDB (polo-like kinase 1 - polo-box domain): Primary Screen; Plk1 PBD binding of FITC phosphopeptide, fluorescence polarization; hit rate 2.8% among 360,000; Potency, µM, for the others: max response, negative = inhibition, hits mostly inhibitors; further: series mostly up to about 57 µM; on the % scale 0 is the no-effect control and ±100 the full control effect; nearly all actives have a fitted effect of over 65% in size
# Target sequence (P53350 whole entry, looked up, the tested form may be a part): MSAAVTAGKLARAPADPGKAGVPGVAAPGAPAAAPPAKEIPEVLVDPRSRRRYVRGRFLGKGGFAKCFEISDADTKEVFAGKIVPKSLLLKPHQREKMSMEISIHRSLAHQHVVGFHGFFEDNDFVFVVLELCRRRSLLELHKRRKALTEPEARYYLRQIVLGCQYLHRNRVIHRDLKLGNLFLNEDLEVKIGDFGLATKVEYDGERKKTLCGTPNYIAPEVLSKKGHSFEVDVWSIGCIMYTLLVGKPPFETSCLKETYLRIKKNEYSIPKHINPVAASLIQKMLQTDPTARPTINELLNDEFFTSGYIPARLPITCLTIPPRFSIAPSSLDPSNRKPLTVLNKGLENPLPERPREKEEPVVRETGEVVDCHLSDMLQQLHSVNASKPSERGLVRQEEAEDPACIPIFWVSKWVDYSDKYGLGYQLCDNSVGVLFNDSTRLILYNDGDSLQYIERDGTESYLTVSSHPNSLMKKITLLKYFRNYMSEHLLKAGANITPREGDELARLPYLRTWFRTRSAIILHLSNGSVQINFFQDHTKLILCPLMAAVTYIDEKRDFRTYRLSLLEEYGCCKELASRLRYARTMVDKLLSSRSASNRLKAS
# G9a inh: qHTS Assay for Inhibitors of Histone Lysine Methyltransferase G9a. Potency, µM (highest dose often 102 µM), without a hit: top-dose activity, negative = inhibition, actives largely listed as inhibitors. hit rate 8.8% among 350,000. Histone-lysine N-methyltransferase EHMT2 (Homo sapiens), Q96KQ7. G9a H3K9 monomethylation, AlphaScreen, 2 h; further: on the % scale 0 is the no-effect control and ±100 the full control effect; nearly all actives have a fitted effect of over 75% in size
#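 Compounds were preincubated with 20 nM G9a for 15 min, after which biotinylated H3K9 peptide (500 nM) and SAM (20 uM) started a 2 h room-temperature reaction. Monomethylated product was quantified by antibody-based AlphaScreen chemiluminescence.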
# Numbers without * were called inactive; ? = inconclusive; . = no result shown; ! = a repeat was not active; [ ] = remark or other dose. Only some compounds are listed: those with a hit (about 11% of all), similar ones and a draw of the others. The call rests on the fitted dose curve; in most records, active means well fitted curve in the direction sought with a large enough effect; inconclusive means small, poorly fitted or top-dose-only effect, or another doubt; inactive means no such curve, though single readings can be large; an effect the other way counts as inactive or inconclusive. Potency means the concentration at half of the fitted maximal effect.
SMILES,BAZ2B block,HP1b chromo inh,JMJD2A Tudor,VDR inh,PLK1 PBD inh,G9a inh
COCCN1C(=O)CN(S(C)(=O)=O)CC1(C)C(=O)NCc1ccccc1 (stereo unspecified),.,.,.,.,-6%,.
COc1ccc(CNC(=O)c2ccc(Br)o2)cc1,1%,42%,0%,-13%,5%,20µM*
CCc1ccc(CN2CCN(C(=O)c3ccco3)CC2)cc1,32µM*,?,20µM*,15%,-12%,11µM*
CCCN1CCN(CC(=O)Nc2nnc(CC)s2)CC1,-2%,27%,7.1µM*,4%,0%,.
CCOc1ccc(NC(=O)NC2CCCc3ccccc32)cc1 (stereo unspecified),-2%,24%,0%,4%,7%,46%
CC(=O)Nc1cccc(NC(=O)Cc2cccs2)c1,?,20%,-25%,-21%,-12%,79µM*
CCOc1ccc(-n2nc(CO)c(C(=O)NCC(c3ccccc3)c3ccccc3)n2)cc1,0%,27%,2%,5%,.,7%[59 µM]
CN(Cc1ccco1)c1cc(-c2cccnc2)ncn1,.,.,.,?,.,-27%[0.501 µM]
CCC(=O)c1cc2c(C)cc(=O)oc2c(C)c1OC(=O)C(C)C,30%,33%,-11%,-3%,-9%,29%
Cc1ccc(-n2nc(C)c(C(=O)NCCCN3CCN(c4ccccc4F)CC3)c2-n2cccc2)cc1,?,7%,?,-1%,.,-28%[59 µM]
Cc1nn(-c2cc(N3CCCCC3)ccc2N)c(=O)c2ccccc12,-3%,0%,-16%,5%,-9%,3.2µM*
COC(=O)C1=CN(CC2CCCO2)C=C(C(=O)OC)C1c1cc(OC)c(OC)c(OC)c1 (stereo unspecified),1%,31%,34%,9%,-8%,-42%[59 µM]
CCn1c(SCC(=O)Nc2ccccc2C(=O)OC)nnc1-c1ccc(N)cc1,3%,9%,-8%,5%,-8%,45µM*
CCN(CC)c1ccc(/C=N/N2C(C)CCCC2C)c(O)c1 (stereo unspecified),45µM*,-13%[57 µM],?,2%,-1%,45µM*
CN(C)CCCN(C(=O)c1ccc([N+](=O)[O-])s1)c1nc2cc3c(cc2s1)OCCO3,?,-22%,?,11%,-5%,45µM*
Cc1ccc(NC(=O)CNS(=O)(=O)c2cccs2)cc1F,-36%,24%,-10%,0%,3%,79µM*
CCN(C(=O)C(C)N1C(=O)/C(=C/c2ccco2)SC1=S)C1CCS(=O)(=O)C1 (stereo unspecified),45µM*,?,56µM*,4%,19µM*,20µM*
COC(=O)c1ccccc1OCCCCN1CC(C)OC(C)C1 (stereo unspecified),35µM*,?,1.8µM*,-23%,-2%,3.5µM*
Cc1cccc(NCc2ccc(O)c3ncccc23)c1C,56µM*,-4%,?,?,6µM*,0.4µM*
COc1ccc(OC)c(-n2c(=O)c3ccccc3c3ccccc3c2=O)c1,?,23%,?,-2%,?,10µM*
COc1cc(F)ccc1-c1csc(C(NC(C)=O)c2ccccc2)n1 (stereo unspecified),.,.,.,.,4%,.
COc1ccc(CCN2CC(C#N)=C3c4cc(OC)c(OC)cc4CCN3C2)cc1OC,?,6%,?,-9%,-21%,?
Cc1cc(C)c(S(C)(=O)=O)c(Oc2ccc(F)cc2)n1,-2%[57.1 µM],19%,-5%,-23%,-9%,36%
COc1cc2c(cc1NC(=O)C(C)Oc1ccc(Cl)cc1Cl)oc1ccccc12 (stereo unspecified),1%,32%,-2%,-7%,.,?
COC(=O)C1C(O)=C(C=NC2CCCCC2)C(=O)CC1(C)C (stereo unspecified),7%,38%,-18%[11.4 µM],-6%,-9%,-5%
SMILES,BAZ2B block,HP1b chromo inh,JMJD2A Tudor,VDR inh,PLK1 PBD inh,G9a inh
CCn1c(Cc2ccccc2)nnc1SCC(=O)Nc1ccc(OC)cc1,8%,30%,-12%,23%,-7%,15%[59 µM]
NS(=O)(=O)c1ccc(NCc2c(F)cccc2Cl)cc1,-7%,24%,-11%,8%,2%,0%
CC(C)(C)c1ccc(C(=O)Nc2ccc(N3CCOCC3)cc2)cc1,-9%,-3%,-25%,2%,-4%,-13%[12.7 µM]
COC(=O)[C@@]12CCCCN1[C@H](c1ccc(-c3ccccc3)cc1)[C@H]1C(=O)N(C)C(=O)[C@H]12,9%,32%,-32%,2%,2%,23%[2.33 µM]
Cc1onc(-c2ccccc2)c1C(=O)OCCOc1ccccc1F,115%,149%,-10%[57.1 µM],?,27µM*,308%
Cc1cnc(C(=O)NC2CCSc3ccccc32)cn1 (stereo unspecified),-26%,57%,-5%,1%,3%,45µM*
Cc1ccc(S(=O)(=O)c2cn(CC(=O)Nc3cccc(C)c3)c3cc4c(cc3c2=O)OCO4)cc1,0%,40%,-8%,3%,.,2%[59 µM]
COC(=O)c1c(NC(=O)CCCOc2ccc(C)cc2)sc2c1C(C(=O)OC)CC2 (stereo unspecified),?,?,-23%,?,.,1.1µM*
COCCNC(=O)/C(C#N)=C/c1cccc(/C=C(\C#N)C(=O)NCCOC)c1,-3%,0%,-11%,35µM*,?,-9%[59 µM]
O=C(NCc1ccccc1)[C@@H]1C[C@H]1[C@@H](NP(=O)(c1ccccc1)c1ccccc1)c1ccccc1,-25%,16%,-15%,-14%,-22%,1%
Cc1ccc(S(=O)OCC(=O)Nc2cc(Cl)ccc2N2CCOCC2)cc1 (stereo unspecified),-3%,19%,?,?,17µM*,11%
COc1ccc(N2CCN(c3nc4ccccc4n3CC(=O)c3ccccc3)CC2)cc1,?,?,?,19%,-8%,14µM*
CCCCC1Cc2[nH]c(=S)[nH]c(=O)c2C(C(C)C)O1 (stereo unspecified),.,.,.,.,-15%,.
Cc1ncc(CSSCc2cnc(C)c(O)c2CO)c(CO)c1O,.,.,.,?,.,6%[59 µM]
Cc1csc(CNc2ncnc3cc(-c4ccc5c(c4)OCO5)ccc23)n1,.,.,56µM*,.,.,.
CCOc1ccc(N(CC)C(=O)c2cn(CC)c(=O)c3cc(OC)c(OC)cc23)cc1,0%,22%,-10%,8%,-13%,-3%
COc1cc(C)c(C(=O)Oc2cc(C)c(C(=O)O)c(O)c2C)c(OC)c1C,-29%,14%,-31%,?,38µM*,?
Cc1ccc([C@@H]2CC=C(C(=O)O)[C@H](c3ccc(C(C)(C)C)cc3)N2S(=O)(=O)c2ccc(C)cc2)cc1,.,30%,?,-6%,27µM*,.
Cc1ccc(C)c(NC(=O)CSc2nc3c([nH]c4ccccc43)c(=O)n2-c2ccc(F)cc2)c1,1%,11%[57 µM],6%,4%,.,-5%[59 µM]
COC(=O)c1ccc(N2CCC(c3cc(-c4ccc(OC)cc4)n[nH]3)CC2)c([N+](=O)[O-])c1,?,-19%,?,-14%,1%,16µM*
CC(=O)c1ccc(N2CCN(S(=O)(=O)c3cccc(S(=O)(=O)N4CCOCC4)c3)CC2)cc1,?,-10%,4%[11.4 µM],-2%,-23%,-34%
O=C1N=c2ccccc2=C1c1sc(Nc2ccc(O)cc2)nc1O,56µM*,21%,?,13%,-21%,79µM*

# Bioassay records: PubChem, National Center for Advancing Translational Sciences (NCATS)
